Reference: PubChem BioAssay AID925 (National Center for Advancing Translational Sciences (NCATS), 2007)
Values joined by “and” are separate entries in the source; they are usually repeats but may differ in a detail not shown here. Equal entries are not always repeated. Among all 65,000 compounds or so, about 40 (0.06%) were called active. A call without a number means that no potency is given here. The full list was thinned out, with actives kept by preference. A number with no mark means an inactive call. Calls come from the whole dose curve; as a rule, active = well fitted activation curve with a large enough effect; inconclusive = small, poorly fitted or top-dose-only effect; inactive = flat fitted curve, though single readings scatter.

test: qHTS Assay for Modulators of Hemoglobin Beta Chain Splicing; conditions: HBB splicing reporter cell assay, EGFP reporter with mutant IVS2-654 intron; Potency: activation; series mostly up to 46.1 µM
Source text: NIH Chemical Genomics Center [NCGC]
NIH Molecular Libraries Screening Centers Network [MLSCN]
PI Name: Dr. Ryszard Kole
Modulation of Alternative Splicing as Therapy
Abnormal splicing is associated with a number of diseases, including cancer and genetic diseases such as cystic fibrosis, muscular dystrophy and beta-thalassemia. Alteration of disease associated splicing patterns provides a promising target for treatment. […] Mutations in the second intron of the beta-globin gene at positions are clinically relevant and cause mis-splicing which results in an out of frame gene product.
EGFP-654 and 705 HeLa Cells as screen system.
HeLa cell lines were stably transfected with a construct in which the EGFP (enhanced green fluorescent protein) cDNA was interrupted by the second intron of the beta-globin gene (IVS2-654). The ISV2 intron contains mutations which cause mis-splicing of EGFP and premature termination of EGFP which results in a nonfluorescent protein product. […] Expression of the transgene was driven by the CMV promoter. We concluded that a low molecular weight compound, which restored correct splicing of intron 2 would also generate functional EGFP protein, resulting in a fluorescent signal. Thus, the HeLa cells that express the EGFP-654 construct can be used for high throughput screening of a chemical library.
NCGC Assay Protocol Summary:
High Throughput Screening. Freshly thawed HeLa EGFP-654 cells were seeded in 5 ul of optimem media (Invitrogen) containing 2 % fetal calf serum (Hyclone) and 1x penicillin/streptomycin (Invitrogen) at a concentration of 500 cells per well in 1536-well plates. Cells were incubated overnight at 37C in 5% CO2. The next day, cells were treated with DMSO, 500 nM antisense ISV2 654 PNA control oligo, or library compound and allowed to grow at 37C in 5% CO2 for 2 days. The PNA oligo blocked the mutation site in the intron and allowed proper (wild type) splicing to occur, resulting in full length EGFP expression and also allowed for optimization of the assay parameters. Plates were read in the Acumen Explorer (TTP Labtech) using 488 nm laser excitation and 500-520 nm emission PMT filter in a 1 x […] capture mode. Fluorescnet Fluorescent objects ranging in size from […] were measured and the total peak GFP intensity for each well was used for data analysis.
Keywords: Thalassemia, beta-thalassemia, beta-globin, EGFP, ISV2 654, ISV2 705, SSO, PNA, antisense, splicing, MLSMR, MLSCN, NIH Roadmap, qHTS, NCGC

SMILES	activation
CO[C@@H]1COC(=O)[C@H](Cc2ccccc2)NC(=O)C/C=C\[C@@H](C)[C@H](OC)COC(=O)[C@@H](C)NC(=O)C/C=C\[C@H]1C	1.42% [at 9.22 µM, normalised to 500 nM splice-correcting PNA] and 0.127% [at 9.22 µM, normalised to 500 nM splice-correcting PNA]
CC(=O)Oc1ccccc1C(=O)Nc1ncc([N+](=O)[O-])s1	inactive
CO[C@H]1COC(=O)[C@@H](C)NC(=O)C/C=C\[C@@H](C)[C@H](OC)COC(=O)C/C=C\[C@@H]1C	0.0576% [at 9.22 µM, normalised to 500 nM splice-correcting PNA]
CC(C)CN1CCc2nc(-c3ccccc3)c3c(c2C1)COC(C)C3 (centres undefined)	2% [at 9.22 µM, normalised to 500 nM splice-correcting PNA]
COc1ccccc1-c1cc(NCc2cccs2)ncn1	inactive
Oc1c(Br)cc(CN(Cc2cc(Br)c(O)c(Br)c2)C2CCCCC2)cc1Br	1.47% [at 9.22 µM, normalised to 500 nM splice-correcting PNA]
CCN1C(=O)c2cccc3c(N)ccc1c23	inactive
CC(C)(C)c1ccc(OC2C=CC(C#Cc3ccccc3)OC2CO)cc1 (centres undefined)	-0.074% [at 9.22 µM, normalised to 500 nM splice-correcting PNA]
C=CC(=O)OCCOCCOCCOCCOC(=O)C=C	inactive
C/C=C1\C(=O)C[C@@H]2[C@@H]3CCC4=CC(=O)CC[C@@]4(C)[C@H]3CC[C@@]12C	inactive
COc1cc([C@H]2c3cc4c(cc3[C@@H](O[C@@H]3O[C@H]5CO[C@@H](C)O[C@]5(O)C[C@H]3O)[C@@H]3COC(=O)[C@H]23)OCO4)cc(OC)c1O	inactive
CC(C)(C)[Si](OCC[C@@H]1C[C@@]1(C)[C@@H](NP(=O)(c1ccccc1)c1ccccc1)c1ccccc1)(c1ccccc1)c1ccccc1	inactive
CCN(CC)CCCCn1c(-c2ccccc2)nc2c(N3CCOCC3)nc(C)nc21	inactive
Oc1ccc2ccccc2c1C=NCc1c(O)ccc2ccccc12	0.869% [at 9.22 µM, normalised to 500 nM splice-correcting PNA]
CN(C)c1cc2c(Nc3ccc4c(cnn4Cc4ccccc4)c3)ncnc2cn1	inactive
CCCC[C@@H]1C[C@H]1C(NC(=O)c1ccco1)c1ccc(C(=O)OC)cc1 (some centres undefined)	inactive
COc1ccc2[nH]cc(CCNc3cc(-c4ccccc4CN(C)C)ncn3)c2c1	inactive
CC(C)NC(=O)N1CCCC2(CCN(C(=O)c3cccn3C)CC2)C1	inactive
O=C(c1ccncc1)N1CCC2(CCN(Cc3cc(C(F)(F)F)cc(C(F)(F)F)c3)CC2)CC1	inactive
Oc1cc2c(cc1O)CN(C(=S)NCCc1ccc(Cl)cc1)CCC2	inactive

SMILES	activation
O=C1[C@H]2[C@H]3[C@H](O)[C@H](O)C/C(=N/OCc4ccccc4)[C@H]3CC[C@@H]2C(=O)N1Cc1ccccc1	0.171% [at 9.22 µM, normalised to 500 nM splice-correcting PNA]
O=NO	inactive
COc1ccc(-n2c(=O)c(-c3cn(C)c4ccccc34)nc3cnc(OC)nc32)cc1	inactive
COC(=O)NC(c1ccccc1)[C@]1(C(C)=O)CCCC1=O (some centres undefined)	0.441% [at 9.22 µM, normalised to 500 nM splice-correcting PNA]
NCC(=O)[C@@H](O)[C@H](O)[C@H](O)CO	0.718% [at 9.22 µM, normalised to 500 nM splice-correcting PNA]
CC(=O)OCC1OC(C#Cc2ccccc2Cl)C=CC1OC(C)=O (centres undefined)	2.13% [at 9.22 µM, normalised to 500 nM splice-correcting PNA]
COC(=O)N1CCC2(CCCN(c3ccncc3)C2)CC1	inactive
CC(C)[C@@H](OCc1ccccc1)[C@H](C)/C=N\OC[C@@H](C)[C@H](OCc1ccccc1)C(C)C	4.09% [at 9.22 µM, normalised to 500 nM splice-correcting PNA]
O=C(c1ccco1)N1CCC[C@@]2(CCN(c3ccccc3)C2)C1	inactive
O=C(O)[C@@H]1[C@@H](C(=O)O)[C@]23C[C@@]2(C(=O)O)[C@]2(C(=O)O)CCC3=C3CCCC312	0.251% [at 9.22 µM, normalised to 500 nM splice-correcting PNA]
COCCn1c(=O)c(-c2cccs2)nc2cnc(N3CCN(C)CC3)nc21	inactive
CC(C)CC1(C(=O)NCc2ccccn2)C=CCN1C(=O)c1ccccc1 (centres undefined)	inactive
CC(C)C[C@@H](CC(=O)N[C@@H](CCC(=O)O)CC(=O)O)NC(=O)[C@@H]1CCCC[C@H]1NC(=O)C[C@@H](NC(=O)C[C@H](CO)NC(=O)[C@@H]1CCCC[C@H]1N)C(C)C	inactive
CCCC(C(=O)OCCN(CC)CC)(c1ccccc1)c1ccccc1	inactive
COCCNc1ccnc(-c2cccc(NS(C)(=O)=O)c2)n1	inactive
CN/C(=C\[N+](=O)[O-])NCCSCc1csc(CN(C)C)n1	-1.87% [at 20.6 µM, normalised to 500 nM splice-correcting PNA]
COc1ccc(OC)c([C@H](O)CNC(=O)CN)c1	1.06% [at 20.6 µM, normalised to 500 nM splice-correcting PNA]
COC(=O)[C@@]1(Cc2ccc(F)cc2)[C@H]2c3cc(C(=O)N4CCCC4)n(C[C@H](O)CO)c3C[C@H]2CN1C(=O)c1ccccc1	inactive
Nc1nc2c(ncn2[C@H]2CC[C@@H](CO)O2)c(=O)n1C(=O)c1ccccc1	4.28% [at 9.22 µM, normalised to 500 nM splice-correcting PNA]
